Paper PMC7862700, “An all-to-all approach to the identification of sequence-specific readers for epigenetic DNA modifications on cytosine”

Molecular target: T1, ETV2 (Homo sapiens, UniProt O00321 1-342)
T1 sequence: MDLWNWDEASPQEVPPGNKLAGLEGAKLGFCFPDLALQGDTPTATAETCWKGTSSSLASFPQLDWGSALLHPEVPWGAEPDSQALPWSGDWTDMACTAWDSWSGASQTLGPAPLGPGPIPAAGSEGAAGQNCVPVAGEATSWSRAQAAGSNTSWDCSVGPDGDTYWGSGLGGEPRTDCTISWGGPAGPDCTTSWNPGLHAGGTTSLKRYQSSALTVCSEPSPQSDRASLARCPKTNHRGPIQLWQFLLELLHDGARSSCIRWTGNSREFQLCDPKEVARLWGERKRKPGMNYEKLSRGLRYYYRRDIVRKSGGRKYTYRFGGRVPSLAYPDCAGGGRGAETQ
Assay: DAPPL (digital affinity profiling via proximity ligation, sequencing); 10 mM Tris-HCl pH 7.5, 50 mM NaCl, 1 mM DTT, 4% glycerol, room temperature, 30 min; GST-TFs on glutathione beads, 16-mer random dsDNA library, 0.1% formaldehyde crosslink after washing; high values mean tight binding
Settings: protein: recombinant; tags: N-terminal GST; dsDNA, one strand shown
Outline: (§1)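 Pools of DNA-barcoded human transcription factors, expressed in yeast as GST fusions on glutathione beads and combined with a tag-only sample, were incubated with 200 nmole of a 16-mer random double-stranded DNA library. Incubation took 30 min at room temperature in Tris/NaCl/DTT/glycerol buffer and was followed by washing, 0.1% formaldehyde crosslinking, proximity ligation (BsaI/T4 ligase, 1 h, 37 °C), PCR amplification and sequencing on an Illumina NextSeq500. Binding signal is the ratio of a hexamer's read frequency for a factor to its frequency for the tag-only sample.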

| Sequence | binding signal |
| --- | --- |
| TCTTCG | 1.5 fold enrichment (6-mer frequency, TF over GST control) |
| GCTTTG | 1.22 fold enrichment (6-mer frequency, TF over GST control) |
| TCTCTG | 1.45 fold enrichment (6-mer frequency, TF over GST control) |
| TAAAAG | 1.22 fold enrichment (6-mer frequency, TF over GST control) |
| CCTTAA | 1.35 fold enrichment (6-mer frequency, TF over GST control) |
| CTTTTT | 1.28 fold enrichment (6-mer frequency, TF over GST control) |
| CTTCAA | 1.46 fold enrichment (6-mer frequency, TF over GST control) |
| ACTAAA | 1.24 fold enrichment (6-mer frequency, TF over GST control) |
| ATATCC | 2.7 fold enrichment (6-mer frequency, TF over GST control) |
| AATCTC | 1.26 fold enrichment (6-mer frequency, TF over GST control) |
| TACCCG | 1.44 fold enrichment (6-mer frequency, TF over GST control) |
| CCTGTT | 1.62 fold enrichment (6-mer frequency, TF over GST control) |
| TTTTCC | 1.88 fold enrichment (6-mer frequency, TF over GST control) |
| AAAACT | 1.19 fold enrichment (6-mer frequency, TF over GST control) |
| TAATAC | 1.16 fold enrichment (6-mer frequency, TF over GST control) |
| GACTTC | 2.35 fold enrichment (6-mer frequency, TF over GST control) |
| ATGGCA | 1.31 fold enrichment (6-mer frequency, TF over GST control) |
| TCCGAC | 1.35 fold enrichment (6-mer frequency, TF over GST control) |
| TTACAG | 1.14 fold enrichment (6-mer frequency, TF over GST control) |
| AATTTC | 1.88 fold enrichment (6-mer frequency, TF over GST control) |

| Sequence | binding signal |
| --- | --- |
| ACCAAT | 1.13 fold enrichment (6-mer frequency, TF over GST control) |
| TAACAC | 1.15 fold enrichment (6-mer frequency, TF over GST control) |
| TTAGGG | 1.15 fold enrichment (6-mer frequency, TF over GST control) |
| CTACAC | 1.19 fold enrichment (6-mer frequency, TF over GST control) |
| CTAGCT | 1.31 fold enrichment (6-mer frequency, TF over GST control) |
| ATCCAT | 1.19 fold enrichment (6-mer frequency, TF over GST control) |
| TAGTAC | 1.06 fold enrichment (6-mer frequency, TF over GST control) |
| TTTGAA | 1.38 fold enrichment (6-mer frequency, TF over GST control) |
| AACCTA | 1.27 fold enrichment (6-mer frequency, TF over GST control) |
| GATGTT | 1.21 fold enrichment (6-mer frequency, TF over GST control) |
| CCTTAG | 1.32 fold enrichment (6-mer frequency, TF over GST control) |
| CGCGCT | 1.11 fold enrichment (6-mer frequency, TF over GST control) |
| CATCTA | 1.1 fold enrichment (6-mer frequency, TF over GST control) |
| TCTATT | 1.16 fold enrichment (6-mer frequency, TF over GST control) |
| CTATTT | 1.68 fold enrichment (6-mer frequency, TF over GST control) |
| TTCAGG | 1.14 fold enrichment (6-mer frequency, TF over GST control) |
| GCTATA | 1.2 fold enrichment (6-mer frequency, TF over GST control) |
| CTCATT | 1.49 fold enrichment (6-mer frequency, TF over GST control) |
| CAATTT | 1.44 fold enrichment (6-mer frequency, TF over GST control) |

Molecular target: T2, ELF3 (Homo sapiens, UniProt P78545 1-371)
T2 sequence: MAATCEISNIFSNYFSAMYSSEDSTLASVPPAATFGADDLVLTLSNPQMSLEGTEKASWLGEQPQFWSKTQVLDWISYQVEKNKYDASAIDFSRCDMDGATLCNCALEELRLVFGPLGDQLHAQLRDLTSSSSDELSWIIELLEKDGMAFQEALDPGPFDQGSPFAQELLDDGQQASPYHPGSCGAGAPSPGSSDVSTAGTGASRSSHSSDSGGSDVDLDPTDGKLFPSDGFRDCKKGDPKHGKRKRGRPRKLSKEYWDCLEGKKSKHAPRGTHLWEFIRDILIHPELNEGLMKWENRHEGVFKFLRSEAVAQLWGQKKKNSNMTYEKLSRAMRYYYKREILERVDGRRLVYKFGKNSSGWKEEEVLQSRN
Assay: as above
Settings: protein: recombinant; tags: N-terminal GST; dsDNA, one strand shown
Outline: as §1

| Sequence | binding signal |
| --- | --- |
| TCTTCG | 1.47 fold enrichment (6-mer frequency, TF over GST control) |
| GCTTTG | 1.16 fold enrichment (6-mer frequency, TF over GST control) |
| TCTCTG | 1.37 fold enrichment (6-mer frequency, TF over GST control) |
| TAAAAG | 1.21 fold enrichment (6-mer frequency, TF over GST control) |
| CCTTAA | 1.37 fold enrichment (6-mer frequency, TF over GST control) |
| CTTTTT | 1.58 fold enrichment (6-mer frequency, TF over GST control) |
| CTTCAA | 1.37 fold enrichment (6-mer frequency, TF over GST control) |
| ACTAAA | 1.33 fold enrichment (6-mer frequency, TF over GST control) |
| ATATCC | 2.77 fold enrichment (6-mer frequency, TF over GST control) |
| AATCTC | 1.27 fold enrichment (6-mer frequency, TF over GST control) |
| TACCCG | 1.34 fold enrichment (6-mer frequency, TF over GST control) |
| CCTGTT | 1.62 fold enrichment (6-mer frequency, TF over GST control) |
| TTTTCC | 1.89 fold enrichment (6-mer frequency, TF over GST control) |
| AAAACT | 1.12 fold enrichment (6-mer frequency, TF over GST control) |
| TAATAC | 1.05 fold enrichment (6-mer frequency, TF over GST control) |
| GACTTC | 2.29 fold enrichment (6-mer frequency, TF over GST control) |
| ATGGCA | 1.28 fold enrichment (6-mer frequency, TF over GST control) |
| TCCGAC | 1.47 fold enrichment (6-mer frequency, TF over GST control) |
| TTACAG | 1.38 fold enrichment (6-mer frequency, TF over GST control) |
